# Assay results from ChEMBL document CHEMBL2218924, “A broad activity screen in support of a chemogenomic map for kinase signalling research and drug discovery” (Biochem J, 2013).
# How the values were obtained:
# [1] = molecular target: T1, Ephrin type-A receptor 3 (Homo sapiens) (UniProt P29320); conditions: at 10 µM
# T1 sequence (whole entry): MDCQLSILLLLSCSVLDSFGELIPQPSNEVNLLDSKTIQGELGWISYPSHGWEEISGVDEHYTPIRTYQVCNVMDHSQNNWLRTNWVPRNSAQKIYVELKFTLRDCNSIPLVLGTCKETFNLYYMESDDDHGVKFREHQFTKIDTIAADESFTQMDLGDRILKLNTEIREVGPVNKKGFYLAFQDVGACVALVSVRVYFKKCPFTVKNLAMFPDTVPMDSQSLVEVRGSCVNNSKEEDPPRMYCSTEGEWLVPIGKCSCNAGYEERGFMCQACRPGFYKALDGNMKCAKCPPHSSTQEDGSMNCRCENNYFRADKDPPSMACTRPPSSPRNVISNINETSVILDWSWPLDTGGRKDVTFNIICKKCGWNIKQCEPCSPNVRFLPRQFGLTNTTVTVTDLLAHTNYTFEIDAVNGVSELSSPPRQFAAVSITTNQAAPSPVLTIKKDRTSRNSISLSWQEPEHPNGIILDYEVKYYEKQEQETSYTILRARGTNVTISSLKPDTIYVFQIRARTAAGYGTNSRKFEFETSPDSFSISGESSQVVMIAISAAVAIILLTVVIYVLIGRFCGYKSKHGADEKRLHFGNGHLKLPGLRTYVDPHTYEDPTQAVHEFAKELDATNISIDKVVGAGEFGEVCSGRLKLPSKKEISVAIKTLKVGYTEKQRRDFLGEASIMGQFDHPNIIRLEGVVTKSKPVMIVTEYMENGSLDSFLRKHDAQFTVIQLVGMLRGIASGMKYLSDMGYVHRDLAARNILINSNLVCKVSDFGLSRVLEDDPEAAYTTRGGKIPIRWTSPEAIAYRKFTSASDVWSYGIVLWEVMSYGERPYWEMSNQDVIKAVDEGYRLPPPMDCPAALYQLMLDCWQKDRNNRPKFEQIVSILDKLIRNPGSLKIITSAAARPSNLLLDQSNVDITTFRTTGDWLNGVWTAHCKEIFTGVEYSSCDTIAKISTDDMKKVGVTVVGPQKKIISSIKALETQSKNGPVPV
# [2] = molecular target: Ephrin type-A receptor 4 (Homo sapiens) (UniProt P54764); conditions: at 1 µM
# [3] = molecular target: Ephrin type-A receptor 4 (Homo sapiens) (UniProt P54764); conditions: at 10 µM
# [4] = molecular target: Ephrin type-A receptor 5 (Homo sapiens) (UniProt P54756); conditions: at 1 µM
# [5] = molecular target: Ephrin type-A receptor 5 (Homo sapiens) (UniProt P54756); conditions: at 10 µM
# [6] = molecular target: Ephrin type-A receptor 7 (Homo sapiens) (UniProt Q15375); conditions: at 1 µM
# [7] = molecular target: Ephrin type-A receptor 7 (Homo sapiens) (UniProt Q15375); conditions: at 10 µM
# [8] = molecular target: T2, Ephrin type-A receptor 8 (Homo sapiens) (UniProt P29322); conditions: at 1 µM
# T2 sequence (whole entry): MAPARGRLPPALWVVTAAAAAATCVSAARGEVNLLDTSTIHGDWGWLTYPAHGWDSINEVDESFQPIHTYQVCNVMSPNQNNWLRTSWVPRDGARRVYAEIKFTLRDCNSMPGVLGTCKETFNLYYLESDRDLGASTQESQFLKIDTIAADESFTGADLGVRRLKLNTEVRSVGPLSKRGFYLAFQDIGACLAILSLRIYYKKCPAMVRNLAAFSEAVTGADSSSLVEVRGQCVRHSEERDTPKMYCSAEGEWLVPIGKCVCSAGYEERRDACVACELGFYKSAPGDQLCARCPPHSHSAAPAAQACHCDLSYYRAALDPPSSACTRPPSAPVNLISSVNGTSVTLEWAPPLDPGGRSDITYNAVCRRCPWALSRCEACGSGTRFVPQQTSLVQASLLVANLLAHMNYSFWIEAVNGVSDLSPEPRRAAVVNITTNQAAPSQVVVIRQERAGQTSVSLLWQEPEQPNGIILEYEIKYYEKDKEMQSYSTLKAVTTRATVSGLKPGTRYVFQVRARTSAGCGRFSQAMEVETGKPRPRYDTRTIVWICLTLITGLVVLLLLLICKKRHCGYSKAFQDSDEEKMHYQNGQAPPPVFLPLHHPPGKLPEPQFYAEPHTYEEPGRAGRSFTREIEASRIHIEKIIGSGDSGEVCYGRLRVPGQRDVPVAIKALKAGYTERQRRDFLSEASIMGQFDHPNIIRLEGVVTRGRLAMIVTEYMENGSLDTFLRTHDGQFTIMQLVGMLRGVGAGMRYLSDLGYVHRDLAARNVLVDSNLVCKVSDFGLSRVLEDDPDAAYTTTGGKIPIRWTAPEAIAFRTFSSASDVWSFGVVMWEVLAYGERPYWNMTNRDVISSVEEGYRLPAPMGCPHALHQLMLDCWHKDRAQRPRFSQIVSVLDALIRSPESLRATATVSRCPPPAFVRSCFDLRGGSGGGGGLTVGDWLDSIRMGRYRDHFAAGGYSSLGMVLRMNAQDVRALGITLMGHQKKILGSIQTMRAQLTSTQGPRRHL
# [9] = molecular target: T2, Ephrin type-A receptor 8 (Homo sapiens); conditions: at 10 µM
# [10] = molecular target: T3, Ephrin type-B receptor 1 (Homo sapiens) (UniProt P54762); conditions: at 1 µM
# T3 sequence (whole entry): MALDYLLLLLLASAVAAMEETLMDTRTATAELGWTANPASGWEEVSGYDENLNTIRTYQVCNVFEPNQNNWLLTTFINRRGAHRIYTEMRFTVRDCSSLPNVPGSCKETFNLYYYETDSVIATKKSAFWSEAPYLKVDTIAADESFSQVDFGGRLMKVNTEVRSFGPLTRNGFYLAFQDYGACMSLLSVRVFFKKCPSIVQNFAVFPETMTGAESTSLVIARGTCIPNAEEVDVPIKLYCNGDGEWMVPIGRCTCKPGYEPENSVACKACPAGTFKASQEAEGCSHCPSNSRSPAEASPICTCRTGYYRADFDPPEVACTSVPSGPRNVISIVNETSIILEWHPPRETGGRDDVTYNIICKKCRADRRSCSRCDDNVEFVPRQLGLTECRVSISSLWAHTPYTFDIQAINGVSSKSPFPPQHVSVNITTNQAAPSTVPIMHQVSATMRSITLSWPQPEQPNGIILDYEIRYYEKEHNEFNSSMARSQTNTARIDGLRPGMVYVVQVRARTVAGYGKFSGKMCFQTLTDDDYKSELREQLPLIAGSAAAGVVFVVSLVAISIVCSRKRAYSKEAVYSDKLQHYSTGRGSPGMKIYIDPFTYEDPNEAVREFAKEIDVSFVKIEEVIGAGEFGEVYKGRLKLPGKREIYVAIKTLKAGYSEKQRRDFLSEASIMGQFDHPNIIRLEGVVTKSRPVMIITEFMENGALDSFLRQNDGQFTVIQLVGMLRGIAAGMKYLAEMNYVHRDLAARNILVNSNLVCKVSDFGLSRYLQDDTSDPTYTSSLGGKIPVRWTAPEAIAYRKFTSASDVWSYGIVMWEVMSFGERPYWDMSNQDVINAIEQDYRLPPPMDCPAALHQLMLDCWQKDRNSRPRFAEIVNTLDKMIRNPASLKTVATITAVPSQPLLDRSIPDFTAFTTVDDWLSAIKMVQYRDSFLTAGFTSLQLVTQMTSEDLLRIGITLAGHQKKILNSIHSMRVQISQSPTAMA
# Ephrin type-A receptor 5 (Homo sapiens), sequence (P54756 whole entry): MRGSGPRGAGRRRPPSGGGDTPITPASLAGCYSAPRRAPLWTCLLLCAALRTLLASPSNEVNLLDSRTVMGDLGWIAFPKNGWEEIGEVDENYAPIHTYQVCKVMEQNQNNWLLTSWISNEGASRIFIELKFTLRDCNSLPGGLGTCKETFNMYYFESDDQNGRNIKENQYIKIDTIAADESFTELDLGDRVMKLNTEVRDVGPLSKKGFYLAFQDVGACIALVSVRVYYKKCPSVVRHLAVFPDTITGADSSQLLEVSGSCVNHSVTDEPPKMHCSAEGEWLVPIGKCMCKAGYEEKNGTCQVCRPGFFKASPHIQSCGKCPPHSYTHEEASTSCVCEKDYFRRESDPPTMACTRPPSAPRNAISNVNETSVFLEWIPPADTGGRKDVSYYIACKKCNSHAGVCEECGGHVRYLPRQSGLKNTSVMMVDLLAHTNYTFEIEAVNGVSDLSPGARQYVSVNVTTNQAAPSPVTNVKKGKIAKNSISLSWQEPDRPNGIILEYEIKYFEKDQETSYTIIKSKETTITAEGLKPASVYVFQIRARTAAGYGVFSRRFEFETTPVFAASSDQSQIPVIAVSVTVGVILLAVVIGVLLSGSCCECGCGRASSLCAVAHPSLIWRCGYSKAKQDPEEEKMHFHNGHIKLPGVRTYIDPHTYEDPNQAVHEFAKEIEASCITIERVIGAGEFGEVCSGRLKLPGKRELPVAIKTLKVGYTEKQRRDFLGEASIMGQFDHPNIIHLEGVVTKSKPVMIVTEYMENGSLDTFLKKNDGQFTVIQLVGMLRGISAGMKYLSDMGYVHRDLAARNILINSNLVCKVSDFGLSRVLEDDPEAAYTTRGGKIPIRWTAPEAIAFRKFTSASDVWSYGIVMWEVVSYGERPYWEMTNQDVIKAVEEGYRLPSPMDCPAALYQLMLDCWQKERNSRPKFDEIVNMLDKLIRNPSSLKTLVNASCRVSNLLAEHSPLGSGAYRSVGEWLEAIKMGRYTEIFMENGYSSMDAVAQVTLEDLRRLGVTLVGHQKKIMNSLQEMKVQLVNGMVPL
# Ephrin type-A receptor 4 (Homo sapiens), sequence (P54764 whole entry): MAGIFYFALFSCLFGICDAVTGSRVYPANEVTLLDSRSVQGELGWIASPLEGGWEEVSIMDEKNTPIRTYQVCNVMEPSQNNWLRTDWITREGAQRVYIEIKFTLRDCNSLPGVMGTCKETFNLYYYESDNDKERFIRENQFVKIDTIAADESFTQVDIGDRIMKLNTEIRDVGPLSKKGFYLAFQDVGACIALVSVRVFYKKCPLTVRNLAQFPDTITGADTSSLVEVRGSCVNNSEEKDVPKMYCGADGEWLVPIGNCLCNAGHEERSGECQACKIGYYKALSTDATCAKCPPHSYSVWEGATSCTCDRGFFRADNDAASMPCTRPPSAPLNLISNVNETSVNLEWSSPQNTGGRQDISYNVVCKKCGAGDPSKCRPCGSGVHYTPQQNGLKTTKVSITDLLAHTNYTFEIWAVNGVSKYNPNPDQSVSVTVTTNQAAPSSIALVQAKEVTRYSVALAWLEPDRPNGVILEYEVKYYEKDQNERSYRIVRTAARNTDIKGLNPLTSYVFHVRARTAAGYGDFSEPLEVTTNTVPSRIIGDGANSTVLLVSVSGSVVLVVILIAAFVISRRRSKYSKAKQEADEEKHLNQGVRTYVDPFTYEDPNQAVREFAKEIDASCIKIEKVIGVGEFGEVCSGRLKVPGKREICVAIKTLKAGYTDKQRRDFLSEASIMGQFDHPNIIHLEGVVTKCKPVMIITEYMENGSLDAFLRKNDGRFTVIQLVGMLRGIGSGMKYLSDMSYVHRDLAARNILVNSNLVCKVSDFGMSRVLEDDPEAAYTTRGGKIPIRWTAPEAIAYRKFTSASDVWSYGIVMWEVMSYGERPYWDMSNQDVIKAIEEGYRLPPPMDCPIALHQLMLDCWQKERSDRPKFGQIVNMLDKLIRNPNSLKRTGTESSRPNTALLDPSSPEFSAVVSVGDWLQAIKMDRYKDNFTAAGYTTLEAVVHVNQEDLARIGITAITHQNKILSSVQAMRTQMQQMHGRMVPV
# Ephrin type-A receptor 7 (Homo sapiens), sequence (Q15375 28-998 limits assumed): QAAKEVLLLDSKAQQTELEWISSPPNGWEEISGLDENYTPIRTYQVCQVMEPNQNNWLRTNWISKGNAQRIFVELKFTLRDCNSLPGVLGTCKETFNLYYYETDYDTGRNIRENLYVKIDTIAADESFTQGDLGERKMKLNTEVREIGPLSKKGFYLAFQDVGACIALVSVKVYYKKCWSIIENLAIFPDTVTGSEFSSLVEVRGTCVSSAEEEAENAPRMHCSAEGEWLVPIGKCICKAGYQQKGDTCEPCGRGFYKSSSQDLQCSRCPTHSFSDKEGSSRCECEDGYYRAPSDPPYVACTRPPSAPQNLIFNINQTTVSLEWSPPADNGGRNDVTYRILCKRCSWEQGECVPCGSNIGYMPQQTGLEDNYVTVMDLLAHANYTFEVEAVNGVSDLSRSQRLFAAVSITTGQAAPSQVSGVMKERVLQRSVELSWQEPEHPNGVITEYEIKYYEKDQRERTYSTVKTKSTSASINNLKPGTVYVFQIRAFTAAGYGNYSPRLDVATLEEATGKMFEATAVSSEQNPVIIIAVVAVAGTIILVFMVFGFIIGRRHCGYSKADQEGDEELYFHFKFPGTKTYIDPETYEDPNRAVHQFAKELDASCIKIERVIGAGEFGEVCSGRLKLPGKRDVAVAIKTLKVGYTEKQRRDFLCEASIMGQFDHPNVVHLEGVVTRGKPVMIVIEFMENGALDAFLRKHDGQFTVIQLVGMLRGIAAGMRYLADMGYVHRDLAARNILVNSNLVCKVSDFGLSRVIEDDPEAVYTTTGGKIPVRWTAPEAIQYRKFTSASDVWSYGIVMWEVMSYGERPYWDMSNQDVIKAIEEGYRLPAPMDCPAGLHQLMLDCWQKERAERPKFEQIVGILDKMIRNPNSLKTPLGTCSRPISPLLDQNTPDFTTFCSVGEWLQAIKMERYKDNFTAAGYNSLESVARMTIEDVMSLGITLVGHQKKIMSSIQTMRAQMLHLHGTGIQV
smiles,measurement,setting,value
O=Nc1c(-c2c(O)[nH]c3ccccc23)[nH]c2ccccc12,residual activity,[1],9%
same,residual activity,[2],96%
same,residual activity,[3],83%
same,residual activity,[4],59%
same,residual activity,[5],9%
same,residual activity,[6],70%
same,residual activity,[7],15%
same,residual activity,[8],84%
same,residual activity,[9],43%
same,residual activity,[10],59%
